This note sets out measurements from PubChem BioAssay (NCI).

Assay in all cases: NCI-60 one-dose screen, 48 h (100 = growth as untreated, 0 = no growth, -100 = all killed)
For experiment [1], the system named is HT29 colon. The following applies: 10 µM unless noted.
Experiment [2] concerns SNB-75 CNS. Conditions: 10 µM unless noted.
In experiment [3] the test system is SNB-19 CNS. Conditions: 10 µM unless noted.
Experiment [4] concerns SK-MEL-5 melanoma. The following applies: 10 µM unless noted.
Experiment [5] concerns UACC-62 melanoma. The following applies: 10 µM unless noted.
The subject of experiment [6] is LOX IMVI melanoma. Conditions: 10 µM unless noted.
Experiment [7] has as its system SK-MEL-28 melanoma. The following applies: 10 µM.
For experiment [8], the system named is SK-MEL-2 melanoma. Conditions: 10 µM unless noted.
Experiment [9] concerns EKVX NSCLC. The following applies: 10 µM unless noted.
Experiment [10] concerns SN12C renal. The following applies: 10 µM unless noted.
For experiment [11], the system named is UO-31 renal. Conditions: 10 µM unless noted.
For experiment [12], the system named is TK-10 renal. Conditions: 10 µM unless noted.
For experiment [13], the system named is ACHN renal. Conditions: 10 µM unless noted.
Experiment [14] relates to CAKI-1 renal. The following applies: 10 µM unless noted.
In experiment [15] the test system is A498 renal. The following applies: 10 µM unless noted.
In experiment [16] the test system is CCRF-CEM leukemia. Conditions: 10 µM unless noted.
Experiment [17] has as its system MOLT-4 leukemia. The following applies: 10 µM unless noted.
Experiment [18] has as its system SR leukemia. The following applies: 10 µM unless noted.
Experiment [19] has as its system U251 CNS. The following applies: 10 µM unless noted.
Experiment [20] relates to PC-3 prostate. The following applies: 10 µM unless noted.

The structures appear in SMILES notation. The panel holds about 83,000 compounds, 20% with a hit somewhere; the sample as a whole holds those more often.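 Interpretation: 100, growth as untreated; towards 0, rising growth inhibition; 0, no net growth; 0 to -100, cell death. Compounds scoring below 10 were considered active.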 A number with no mark means an inactive call. The source made the active and inactive calls.

For the molecule `Cc1ccc(Cc2cnc(NC(=O)CN3C(=O)/C(=C\c4ccccc4)SC3=S)s2)cc1`, the growth in experiment [1] was 114%; in experiment [2], 94.4%; in experiment [3] it was 99.7%; in experiment [4], 102%; in [5], 98.4%; in experiment [6], 98.6%. Further, the growth was 106% in experiment [7]; 106% in experiment [8]; 98.1% in [9]; 96.6% in experiment [10]; 89.4% in experiment [11]; 106% in [12]. The growth is 101% in experiment [13]; 95.5% in [14]; 109% in experiment [15]; 107% in [16]; 104% in experiment [17]; 114% in experiment [18].

With `CCN(CC)CCNC(=O)C(Cl)=C1C(Cl)=C(Cl)C(Cl)=C1Cl`, the growth in experiment [1] was 41.3%; in [2], 48.4%; in [19] it was 40.8%; in [20], 56.2%; in experiment [4], 47%; in experiment [5], 55.1%. For the same molecule, the growth in experiment [6] was 22.6%; in experiment [7], 72.7%; in experiment [8], 47.6%; in experiment [9], 87.8%; in experiment [10], 47.8%; in [11], 43.6%. Also, the growth in [12] is 59.4%; in experiment [13], 48.6%; in experiment [14] it was 6.11% (active); in experiment [15] it was 71.8%; in experiment [17], 15%; in experiment [18] it was 34.8%.

With `COC(=O)c1c2c(c(C)[n+]([O-])c1C)C(=O)C=C(NCc1ccccc1)C2=O`, the growth in experiment [1] was 5.35% (active); in experiment [2] it was -71.5% (active); in experiment [19], -9.66% (active); in [20], 4.06% (active); in experiment [4] it was -98.5% (active); in experiment [5], -72.3% (active). For the same molecule, the growth is -28.2% (active) in [6]; 14.1% in experiment [7]; -29.6% (active) in experiment [8]; -54.9% (active) in experiment [9]; -89.1% (active) in experiment [10]; -13.6% (active) in [11]. For the same molecule, the growth was 18.1% in experiment [12]; -29.5% (active) in experiment [13]; 3.56% (active) in [14]; 6.23% (active) in [16]; -36.2% (active) in [17]; 4.44% (active) in experiment [18].

In the case of `O=C1NC(=O)C(=Cc2cn(Cc3cn(Cc4ccc(Cl)cc4Cl)nn3)c3ccccc23)C(=O)N1`, the growth is 111% in experiment [1]; 75.4% in experiment [2]; 91% in experiment [19]; 89.6% in experiment [20]; 69.5% in experiment [4]; 67.6% in [5]. For the same molecule, the growth was 107% in experiment [7]; 79.3% in experiment [8]; 104% in experiment [9]; 90.4% in experiment [10]; 63.9% in [11]; 68.8% in experiment [12]. Further, the growth was 102% in experiment [13]; 56.3% in experiment [14]; 38.3% in experiment [15]; 76.4% in [16]; 84.6% in [17].

Take `CC(=O)Nc1nc2c(s1)CCc1c-2cn(S(=O)(=O)c2ccccc2)c1-c1ccccc1`: the growth in experiment [1] was 78.1%; in experiment [2], 82.8%; in [19] it was 62.4%; in experiment [20] it was 40.9%; in [4], 43.9%; in experiment [5], 58%. In addition, the growth in [6] was 47.1%; in experiment [7], 95.1%; in [8], 94.5%; in experiment [10], 76.8%; in [11], 41.2%; in experiment [12], 85.9%. For the same molecule, the growth was 69.1% in [13]; 56.9% in experiment [14]; 88.1% in experiment [15]; 43.1% in [16]; 48.2% in experiment [17]; 28.1% in [18].

`O=C1OC(c2ccccc2)(c2ccccc2)c2ccsc21`: the growth in experiment [1] is 102%; in experiment [2], 103%; in experiment [19], 102%; in [20], 101%; in [4], 102%; in experiment [5] it was 94.1%. Moreover, the growth was 103% in experiment [6]; 112% in experiment [7]; 94% in [8]; 98.8% in experiment [10]; 88.6% in experiment [11]; 101% in experiment [12]. Further, the growth is 97.9% in experiment [13]; 101% in experiment [14]; 96.6% in experiment [15]; 89.2% in [16]; 76% in experiment [17]; 84.5% in experiment [18].

`O=Nc1c(O)ccc2ccccc12.O=Nc1c(O)ccc2ccccc12.O=Nc1c([O-])ccc2ccccc12.[Fe+3]`: the growth in experiment [1] is 109%; in experiment [2], 72.7%; in [3], 109%; in experiment [20], 88.9%; in experiment [5], 95.6%; in experiment [6], 98.8%. The growth in experiment [7] was 104%; in experiment [8] it was 107%; in experiment [10] it was 99.6%; in [11], 60.2%; in [12] it was 127%; in experiment [13], 102%. The growth in experiment [14] is 106%; in [15], 105%; in experiment [16] it was 107%; in [17] it was 110%; in [18] it was 105%.

Turning to `O=c1c2cc(F)ccc2sc2c(Nc3ccncc3)nc3ccccc3c12`, the growth in experiment [1] is -58.1% (active); in experiment [2] it was 56.5%; in experiment [19] it was -33% (active); in [20], -10.7% (active); in experiment [4] it was 75%; in experiment [5], 66.7%. Moreover, the growth in experiment [7] was 87.7%; in experiment [8], 99.5%; in experiment [9], 35.8%; in experiment [10], 90%; in experiment [11] it was -83.3% (active); in [12], 78.6%. Besides, the growth in [13] is 28.5%; in [14], 82.5%; in [15], 63.9%; in experiment [16], -27.4% (active); in experiment [17], -36.9% (active).
